We go through twelve compounds from PubChem BioAssay (EPA / NIEHS).

Assay [1] addresses human Adenosine A2a Receptor (AdoRA2a), ADORA2A (gene 135) (UniProt P29274). The assay is described as follows: NVS_GPCR_hAdoRA2a: NovaScreen (NVS) G Protein-Coupled Receptor Assay for human Adenosine A2a Receptor (AdoRA2a) (AID 2283256). In short, it runs like this:
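HEK293-derived receptor preparation, radioligand displacement, 1.5 h, filtration + scintillation read. Loss of bound signal scored vs DMSO. Single-point 25 uM in duplicate first, then concentration-response for actives.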

Assay [2] concerns the target human Thromboxane A2 Receptor (TXA2), TBXA2R (gene 6915) (UniProt P21731). The experiment in a line: NVS_GPCR_hTXA2: NovaScreen (NVS) G Protein-Coupled Receptor Assay for human Thromboxane A2 Receptor (TXA2) (AID 2283282).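 Further: actives reduce bound radioligand signal relative to DMSO baseline.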 Put shortly:
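Human platelet-derived receptor preparation incubated with test chemical and radiolabelled ligand for 1 hour, cell-free. Bound label was separated by filtration and counted; displacement relative to DMSO controls gave activity, screened at 25 uM, then titrated.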

The target of assay [3] is human Phosphodiesterase 10 (PDE10), PDE10A (gene 10846) (UniProt Q9Y233). The experiment in a line: NVS_ENZ_hPDE10: NovaScreen (NVS) Enzymatic Assay for human Phosphodiesterase 10 (PDE10) (AID 2283195). Put shortly:
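Readout is fluorescence intensity following electrophoretic mobility-shift separation, 1 h after dosing of isolated PDE10A protein. Hits meeting a preset threshold at 25 uM went to concentration series (max 50 uM), analysed relative to DMSO.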

Assay [4] has as its target human Adenosine A1 Receptor (AdoRA1), ADORA1 (gene 134) (UniProt P30542). The assay is described as follows: NVS_GPCR_hAdoRA1: NovaScreen (NVS) G Protein-Coupled Receptor Assay for human Adenosine A1 Receptor (AdoRA1) (AID 2283254). Put shortly: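 Each chemical is first tested twice at 25 uM, actives later in dilution series, against a radioligand bound to human cortex membranes; after 1 h, filter-retained counts are compared with DMSO controls, lower signal indicating displacement.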

In assay [5] the target is human Vascular Endothelial Growth Factor Receptor 1 (VEGFR1), FLT1 (gene 2321) (UniProt P17948). The experiment in a line: NVS_ENZ_hVEGFR1: NovaScreen (NVS) Enzymatic Assay for human Vascular Endothelial Growth Factor Receptor 1 (VEGFR1) (AID 2283226). Put shortly: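 Kinase activity of recombinant human VEGFR1 was read by fluorescence after electrophoretic separation of product from substrate, 1 h post-dosing; initial duplicate single-point testing at 25 uM, followed by concentration-series follow-up, with DMSO as baseline.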
Sequence of human Vascular Endothelial Growth Factor Receptor 1 (VEGFR1), FLT1 (gene 2321) (P17948 whole entry, looked up): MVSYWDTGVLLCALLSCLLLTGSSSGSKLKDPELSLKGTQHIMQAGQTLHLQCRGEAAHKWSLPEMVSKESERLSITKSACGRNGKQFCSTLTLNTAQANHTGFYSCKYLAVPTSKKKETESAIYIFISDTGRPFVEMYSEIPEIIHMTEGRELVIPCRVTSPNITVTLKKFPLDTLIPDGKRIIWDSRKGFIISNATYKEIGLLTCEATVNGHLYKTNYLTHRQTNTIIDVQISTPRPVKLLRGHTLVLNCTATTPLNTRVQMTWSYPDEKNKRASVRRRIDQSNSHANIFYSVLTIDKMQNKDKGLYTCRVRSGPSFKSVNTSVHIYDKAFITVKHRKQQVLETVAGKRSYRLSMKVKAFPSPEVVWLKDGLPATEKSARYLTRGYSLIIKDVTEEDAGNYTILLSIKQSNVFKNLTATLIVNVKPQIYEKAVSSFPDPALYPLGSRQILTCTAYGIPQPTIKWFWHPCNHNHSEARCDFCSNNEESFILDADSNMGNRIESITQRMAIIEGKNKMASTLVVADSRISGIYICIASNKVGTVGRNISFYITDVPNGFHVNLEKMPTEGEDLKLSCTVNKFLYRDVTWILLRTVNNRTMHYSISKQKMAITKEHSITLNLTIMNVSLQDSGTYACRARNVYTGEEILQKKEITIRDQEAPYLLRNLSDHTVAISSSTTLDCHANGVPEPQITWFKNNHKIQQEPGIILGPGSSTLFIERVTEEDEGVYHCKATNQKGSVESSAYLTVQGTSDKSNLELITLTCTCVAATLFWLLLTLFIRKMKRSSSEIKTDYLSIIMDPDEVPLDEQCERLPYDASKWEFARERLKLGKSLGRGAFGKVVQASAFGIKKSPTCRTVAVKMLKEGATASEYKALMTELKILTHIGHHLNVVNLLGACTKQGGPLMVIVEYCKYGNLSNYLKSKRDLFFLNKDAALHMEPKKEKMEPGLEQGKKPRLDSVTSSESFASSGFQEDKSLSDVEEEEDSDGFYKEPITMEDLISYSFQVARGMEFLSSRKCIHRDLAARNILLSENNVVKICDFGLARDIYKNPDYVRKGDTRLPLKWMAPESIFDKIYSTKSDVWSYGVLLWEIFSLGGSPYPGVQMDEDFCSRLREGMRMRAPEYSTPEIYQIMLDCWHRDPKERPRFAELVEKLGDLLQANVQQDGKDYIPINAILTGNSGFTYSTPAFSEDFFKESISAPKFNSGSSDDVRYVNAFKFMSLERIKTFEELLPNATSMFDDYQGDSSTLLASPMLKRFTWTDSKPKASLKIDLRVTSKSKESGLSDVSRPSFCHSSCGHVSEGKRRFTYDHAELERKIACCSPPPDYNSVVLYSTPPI

In assay [6] the target is D(1A) dopamine receptor (Homo sapiens) (UniProt P21728). The assay is described as follows: NVS_GPCR_hDRD1: NovaScreen (NVS) G Protein-Coupled Receptor Assay for human Dopamine Receptor D1 (DRD1) (AID 2283269). In short, it runs like this: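 Extracted HEK293 DRD1 is incubated 1 h with compound and a tritiated or iodinated radioligand, then filtered and counted. Screening runs 25 uM in duplicate with on-plate positive and negative controls.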
Sequence of D(1A) dopamine receptor (Homo sapiens) (P21728 whole entry, looked up): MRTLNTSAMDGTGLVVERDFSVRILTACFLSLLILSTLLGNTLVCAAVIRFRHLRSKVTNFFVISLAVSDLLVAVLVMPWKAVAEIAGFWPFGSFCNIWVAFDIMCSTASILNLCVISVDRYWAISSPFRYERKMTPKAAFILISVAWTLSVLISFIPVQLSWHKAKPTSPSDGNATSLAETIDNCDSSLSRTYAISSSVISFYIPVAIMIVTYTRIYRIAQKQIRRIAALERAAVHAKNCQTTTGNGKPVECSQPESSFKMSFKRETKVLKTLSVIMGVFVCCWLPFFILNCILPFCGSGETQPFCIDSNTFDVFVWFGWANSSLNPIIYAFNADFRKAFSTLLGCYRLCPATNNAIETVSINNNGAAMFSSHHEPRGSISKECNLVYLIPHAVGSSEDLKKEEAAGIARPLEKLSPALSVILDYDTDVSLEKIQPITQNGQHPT

The target of assay [7] is human Neurokinin, NK2 Receptor, TACR2 (gene 6865) (UniProt P21452). The experiment in a line: NVS_GPCR_hNK2: NovaScreen (NVS) G Protein-Coupled Receptor Assay for human Neurokinin, NK2 Receptor (AID 2283278).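 Further: actives reduce bound radioligand signal relative to DMSO baseline.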 In short, it runs like this: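 Test chemicals displace a radioligand from receptor prepared from CHO cells in a cell-free format, read after 4 hours by scintillation counting on filters. Screening starts at 25 uM in duplicate, and active chemicals then go to concentration series.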

Assay [8] concerns the target Tyrosine-protein phosphatase non-receptor type 11 (Homo sapiens) (UniProt Q06124). The experiment in a line: NVS_ENZ_hPTPN11: NovaScreen (NVS) Enzymatic Assay for human Protein Tyrosine Phosphatase Non-receptor Type 11 (PTPN11) (AID 2283202). In short, it runs like this:
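Compounds first tested in duplicate at 25 uM; those reaching ~30% inhibition rerun in singleton concentration-response, top 50 uM. Phosphatase activity measured after 0.5 h by fluorescence with mobility-shift separation, relative to DMSO.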

The target in assay [9] is Tyrosine-protein phosphatase non-receptor type 12 (Homo sapiens) (UniProt Q05209). The experiment in a line: NVS_ENZ_hPTPN12: NovaScreen (NVS) Enzymatic Assay for human Protein Tyrosine Phosphatase Non-receptor Type 12 (PTPN12) (AID 2283204). In short, it runs like this:
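Single-concentration duplicates (25 uM) preceded singleton concentration-response up to 50 uM for chemicals passing threshold. Cell-free recombinant PTPN12 activity was read 1.33 h after dosing via fluorescence after mobility-shift separation; loss of signal versus DMSO.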

Assay [10] concerns the target human Vascular Endothelial Growth Factor Receptor 3 (VEGFR3), FLT4 (gene 2324) (UniProt P35916). The assay is described as follows: NVS_ENZ_hVEGFR3: NovaScreen (NVS) Enzymatic Assay for human Vascular Endothelial Growth Factor Receptor 3 (VEGFR3) (AID 2283229). Put shortly:
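Chemicals first run in duplicate at 25 uM, with actives re-tested in concentration series to a top of 50 uM. Recombinant VEGFR3 activity measured after 1 h via fluorescence with mobility-shift product separation; inhibition fitted relative to DMSO.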

For assay [11], the target named is human Vascular Endothelial Growth Factor Receptor 2 (VEGFR2), KDR (gene 3791) (UniProt P35968). The experiment in a line: NVS_ENZ_hVEGFR2: NovaScreen (NVS) Enzymatic Assay for human Vascular Endothelial Growth Factor Receptor 2 (VEGFR2) (AID 2283230). Put shortly:
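Cell-free recombinant VEGFR2 kinase, fluorescent substrate with electrophoretic mobility-shift separation; read 1 h after dosing. Screened at 25 uM in duplicate, hits to concentration-response up to 50 uM; loss-of-signal versus DMSO.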

For assay [12], the target named is sheep Cyclooxygenase-2 (Cox2), PTGS2 (gene 443460) (UniProt P79208). The assay is described as follows: NVS_ENZ_oCOX2: NovaScreen (NVS) Enzymatic Assay for sheep Cyclooxygenase-2 (Cox2) (AID 2283231). Put shortly: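 Compounds were first run at 25 uM in duplicate against tissue-extracted ovine COX-2; those passing a preset inhibition threshold went to singleton concentration-response testing with a 50 uM maximum. Read-out: absorbance at 0.66 hour.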

For assay [13], the target named is human Endothelin Receptor Type A (ETA), EDNRA (gene 1909) (UniProt P25101). The assay is described as follows: NVS_GPCR_hETA: NovaScreen (NVS) G Protein-Coupled Receptor Assay for human Endothelin Receptor Type A (ETA) (AID 2283265). Put shortly:
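Binding of radioligand to membrane protein extracted from SH-SY5Y cells was read by filtration and scintillation after 3 h. Compounds were screened at 25 uM in duplicate, with hits followed up in singleton concentration series to 50 uM.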

Assay [14] addresses Muscarinic acetylcholine receptor M1 (Homo sapiens) (UniProt P11229). The assay is described as follows: NVS_GPCR_hM1: NovaScreen (NVS) G Protein-Coupled Receptor Assay for human Muscarinic, M1 Receptor (AID 2283270). Put shortly:
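Actives from a duplicate 25 uM single-point screen were retested in concentration series. Binding measured as displacement of a radioligand from CHO-derived receptor preparation, 1 h incubation, filtration and scintillation counting, analysed as signal loss against DMSO.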

The target in assay [15] is human Orphanin, Opioid Related Nociceptin Receptor 1 (ORL1), OPRL1 (gene 4987) (UniProt P41146). The experiment in a line: NVS_GPCR_hORL1: NovaScreen (NVS) G Protein-Coupled Receptor Assay for human Orphanin, Opioid Related Nociceptin Receptor 1 (ORL1) (AID 2283283). Put shortly:
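Cell-free binding using HEK293-derived receptor protein: radioligand displacement measured by filter scintillation 1 hour after dosing. Primary testing at 25 uM in duplicate, followed by singleton concentration series up to 50 uM; DMSO served as negative control.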

The target of assay [16] is human Phosphoinositide 3-kinase alpha (PI3Ka), PIK3CA (gene 5290) (UniProt P42336). The assay is described as follows: NVS_ENZ_hPI3Ka: NovaScreen (NVS) Enzymatic Assay for human Phosphoinositide 3-kinase alpha (PI3Ka) (AID 2283196). Put shortly: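 Duplicate single-point screen (25 uM), then singleton dose-response (max 50 uM) for compounds meeting the threshold. Cell-free kinase reaction, 1 h; fluorescent mobility-shift readout.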

Records with an inconclusive call do not appear. Activity calls are given as the source filed them. How the source made its calls: active means hit-call score of the fitted dose curve at least 0.9, where 1 is the maximum; inconclusive means response in the unintended direction; inactive means score below 0.9.

Sequence of human Thromboxane A2 Receptor (TXA2), TBXA2R (gene 6915) (P21731 whole entry, looked up): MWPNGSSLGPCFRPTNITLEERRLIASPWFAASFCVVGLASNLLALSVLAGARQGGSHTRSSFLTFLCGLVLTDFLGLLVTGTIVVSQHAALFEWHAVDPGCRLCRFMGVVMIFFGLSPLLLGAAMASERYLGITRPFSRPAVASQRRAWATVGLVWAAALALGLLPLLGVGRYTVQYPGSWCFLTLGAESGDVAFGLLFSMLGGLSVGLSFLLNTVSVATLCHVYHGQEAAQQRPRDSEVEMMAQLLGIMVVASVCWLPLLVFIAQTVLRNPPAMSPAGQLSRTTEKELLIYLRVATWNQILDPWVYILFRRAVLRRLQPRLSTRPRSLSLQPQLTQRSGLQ
Sequence of human Phosphodiesterase 10 (PDE10), PDE10A (gene 10846) (Q9Y233 whole entry, looked up): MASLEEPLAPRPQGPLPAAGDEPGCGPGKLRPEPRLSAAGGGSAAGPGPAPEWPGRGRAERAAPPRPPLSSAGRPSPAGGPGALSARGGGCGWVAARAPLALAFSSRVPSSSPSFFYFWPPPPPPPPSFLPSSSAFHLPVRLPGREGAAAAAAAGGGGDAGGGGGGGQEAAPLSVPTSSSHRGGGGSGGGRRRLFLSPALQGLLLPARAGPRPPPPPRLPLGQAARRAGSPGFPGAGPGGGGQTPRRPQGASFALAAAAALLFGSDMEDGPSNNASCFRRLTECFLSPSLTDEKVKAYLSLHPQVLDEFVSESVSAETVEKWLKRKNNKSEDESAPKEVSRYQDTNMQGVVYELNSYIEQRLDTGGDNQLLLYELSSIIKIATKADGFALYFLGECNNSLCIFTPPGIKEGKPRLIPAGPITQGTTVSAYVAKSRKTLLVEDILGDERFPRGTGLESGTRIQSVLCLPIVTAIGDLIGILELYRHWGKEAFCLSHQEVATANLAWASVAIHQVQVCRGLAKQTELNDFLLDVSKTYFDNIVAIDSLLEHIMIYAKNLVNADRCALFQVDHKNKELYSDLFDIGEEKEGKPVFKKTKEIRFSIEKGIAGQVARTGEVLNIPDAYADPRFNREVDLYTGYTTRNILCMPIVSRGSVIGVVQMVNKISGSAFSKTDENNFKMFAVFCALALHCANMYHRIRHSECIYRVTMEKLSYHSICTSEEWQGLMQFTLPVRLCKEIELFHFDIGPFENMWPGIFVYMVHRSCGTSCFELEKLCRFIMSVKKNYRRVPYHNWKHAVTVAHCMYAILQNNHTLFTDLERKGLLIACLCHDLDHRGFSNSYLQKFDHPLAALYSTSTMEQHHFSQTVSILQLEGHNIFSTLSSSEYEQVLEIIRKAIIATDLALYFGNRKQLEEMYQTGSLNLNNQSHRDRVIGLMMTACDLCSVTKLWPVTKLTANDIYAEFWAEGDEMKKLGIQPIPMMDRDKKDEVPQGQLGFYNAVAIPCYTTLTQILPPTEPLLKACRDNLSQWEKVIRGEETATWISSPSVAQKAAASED
Sequence of human Adenosine A1 Receptor (AdoRA1), ADORA1 (gene 134) (P30542 whole entry, looked up): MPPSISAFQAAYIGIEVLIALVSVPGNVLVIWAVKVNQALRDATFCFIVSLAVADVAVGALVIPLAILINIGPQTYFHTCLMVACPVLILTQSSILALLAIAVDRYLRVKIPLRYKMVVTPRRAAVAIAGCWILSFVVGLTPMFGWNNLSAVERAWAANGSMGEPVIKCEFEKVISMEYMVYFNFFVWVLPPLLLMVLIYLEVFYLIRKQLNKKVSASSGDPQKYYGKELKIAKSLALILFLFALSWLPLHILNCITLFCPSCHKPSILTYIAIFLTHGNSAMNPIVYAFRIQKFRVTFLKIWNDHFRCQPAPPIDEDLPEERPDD
Sequence of human Orphanin, Opioid Related Nociceptin Receptor 1 (ORL1), OPRL1 (gene 4987) (P41146 whole entry, looked up): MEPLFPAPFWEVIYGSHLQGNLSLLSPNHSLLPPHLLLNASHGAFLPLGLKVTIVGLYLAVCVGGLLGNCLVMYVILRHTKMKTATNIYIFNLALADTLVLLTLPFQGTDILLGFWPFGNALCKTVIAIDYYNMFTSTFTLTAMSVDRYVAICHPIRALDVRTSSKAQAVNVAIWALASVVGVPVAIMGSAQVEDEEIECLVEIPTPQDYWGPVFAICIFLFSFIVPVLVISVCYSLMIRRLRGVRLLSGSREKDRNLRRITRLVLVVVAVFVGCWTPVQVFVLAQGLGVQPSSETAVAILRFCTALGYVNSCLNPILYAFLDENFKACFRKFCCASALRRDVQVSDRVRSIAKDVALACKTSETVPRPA
Sequence of Tyrosine-protein phosphatase non-receptor type 11 (Homo sapiens) (Q06124 whole entry, looked up): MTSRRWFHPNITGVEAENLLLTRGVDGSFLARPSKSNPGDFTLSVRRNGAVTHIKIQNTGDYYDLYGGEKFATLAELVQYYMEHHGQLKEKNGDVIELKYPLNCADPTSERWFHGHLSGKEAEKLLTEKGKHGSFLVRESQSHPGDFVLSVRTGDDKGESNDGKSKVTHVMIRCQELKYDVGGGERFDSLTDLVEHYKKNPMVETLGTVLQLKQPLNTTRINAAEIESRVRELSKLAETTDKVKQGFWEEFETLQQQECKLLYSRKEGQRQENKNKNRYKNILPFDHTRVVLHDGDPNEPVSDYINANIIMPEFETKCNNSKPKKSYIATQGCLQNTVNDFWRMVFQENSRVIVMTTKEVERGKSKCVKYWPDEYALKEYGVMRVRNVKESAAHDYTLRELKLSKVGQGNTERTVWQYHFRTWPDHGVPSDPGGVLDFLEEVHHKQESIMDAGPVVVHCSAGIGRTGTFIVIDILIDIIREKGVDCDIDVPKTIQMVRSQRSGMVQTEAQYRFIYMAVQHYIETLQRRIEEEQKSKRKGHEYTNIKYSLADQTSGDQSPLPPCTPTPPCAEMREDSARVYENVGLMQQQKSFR
Sequence of human Endothelin Receptor Type A (ETA), EDNRA (gene 1909) (P25101 whole entry, looked up): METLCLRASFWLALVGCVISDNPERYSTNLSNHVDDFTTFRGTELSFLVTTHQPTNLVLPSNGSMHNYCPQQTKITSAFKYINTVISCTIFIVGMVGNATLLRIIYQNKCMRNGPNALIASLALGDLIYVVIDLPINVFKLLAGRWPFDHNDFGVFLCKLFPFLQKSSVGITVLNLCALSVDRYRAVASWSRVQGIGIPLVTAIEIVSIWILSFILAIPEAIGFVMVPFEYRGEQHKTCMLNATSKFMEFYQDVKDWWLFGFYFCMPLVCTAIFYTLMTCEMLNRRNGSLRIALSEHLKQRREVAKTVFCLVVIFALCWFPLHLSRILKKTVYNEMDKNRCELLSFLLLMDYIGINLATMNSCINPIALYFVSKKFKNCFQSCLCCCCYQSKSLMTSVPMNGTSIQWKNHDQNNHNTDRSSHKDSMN

`CCOC(C=C(C)CCC=C(C)C)OCC`: the result in assay [1] and in [2] was inactive.
Turning to `Nc1cc([N+](=O)[O-])cc(Cl)c1O`, the result in assay [3] was inactive.
The AC50 is the concentration giving half of the maximal activity seen. With `O=C1c2ccccc2C(=O)c2c(Cl)cccc21`, the AC50 in assay [4] was 13.3 µM (active).
Take `O=C(Cl)c1ccc(Cl)cc1Cl`: the compound was called inactive in [3].
In the case of `C=CCOC(=O)CC(C)C`, in assay [5], the call was inactive.
`O=C1C=CC(=O)N1c1ccc(Cc2ccc(N3C(=O)C=CC3=O)cc2)cc1`: the result in assay [3] was inactive. The half-maximal activity concentration (AC50) in assay [6] was 25 µM (active); in assay [7] it was 28.4 µM (active).
For the compound `CCN(CC)c1ccc(C=O)c(O)c1`, the result in assay [6] and in assay [2] was inactive.
For the compound `Nc1cccnc1N`, in assay [3], the outcome was inactive. For the same compound, the AC50 in assay [4] is 9.6 µM (active).
Turning to `CCOCN(C(=O)CS(=O)(=O)O)c1c(C)cccc1CC`, the result in [2] was inactive.
On to `CCCCCCCCCCCCCC[P+](CCCC)(CCCC)CCCC`, for which the AC50 in assay [8] is 14.8 µM (active); in assay [9], 18.5 µM (active); in assay [5], 10 µM (active); in [10], 17.5 µM (active); in assay [11], 11.4 µM (active); in assay [12], 5.19 µM (active). Moreover, the figures for the AC50 in assay [13], in assay [14] and in assay [15] were 6.26 µM (active), 1.02 µM (active) and 6.46 µM (active), respectively.
With `O=C1c2c(O)ccc(Nc3ccc(CCO)cc3)c2C(=O)c2c([N+](=O)[O-])ccc(O)c21`, the values for the AC50 in assay [16] and in assay [5] were 2.07 µM (active) and 0.885 µM (active), respectively. Besides, the result in assay [2] was inactive.
Turning to `CC(=O)c1ccccc1N`, the compound was classed as inactive in [2].
